Most compounds without a hit are left out; they make up all but 5.7% or so of the library.
DAX1 inh-1 – DAX1 (NR0B1) inhibitors, primary screen, cell-based, HEK293, Gal4-DAX1, luciferase luminescence. Nuclear receptor subfamily 0 group B member 1 (Homo sapiens), P51843. HEK293 Gal4-DAX1 luciferase reporter. inhibition, % at 6.75 µM. 340,000 compounds, 0.99% hits. AID 504766, 2011;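 active = inhibition above the mean over all tested compounds plus 3 SD, cut at about 4.2% in these data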;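 note: 0% = DAX1-transfected cells with DMSO and 100% = empty-vector control cells with DMSO; inhibition shows as a rise in luminescence from relieved DAX1 repression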
ssDAF12 agonist – S. stercoralis DAF-12 nuclear receptor activators, primary screen, cell-based, luminescence, HEK293, GRIP1 co-expression, lit1-tk-luc; activation, % at 6.8 µM; HEK293 ssDAF-12/GRIP1 lit1-tk-luc reporter; % of 3 µM dafachronic acid response; 370,000 compounds, 1% hits; AID 652126, 2013; Nuclear hormone receptor DAF-12 (Strongyloides stercoralis);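 active = activation above the mean over all tested compounds plus 3 SD, cut at about 0.9% in these data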;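 note: 0% = DMSO-only wells and 100% = 3 µM delta7-dafachronic acid wells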
hcDAF12 agonist – H. contortus DAF-12 nuclear receptor activators, primary screen, cell-based, luminescence, HEK293, lit1-tk-luc reporter; HEK293 hcDAF-12 lit1-tk-luc reporter; 0% DMSO, 100% Δ7-dafachronic acid; activation, % at 6.8 µM; 370,000 compounds, 1.4% hits;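 active = activation above the mean of all tested compounds plus 3 SD, cut at about 5.5% in these data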;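 note: 100% = response to 3 µM Δ7-dafachronic acid high control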
AHR act – AHR activators, primary screen, cell-based, luminescence, luciferase reporter, human | AHR-responsive luciferase reporter cells | 320,000 compounds, 2.5% hits | Aryl hydrocarbon receptor (Homo sapiens), P35869 | activation, % at 5 µM; in the data active = activation above about 47%;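 note: 0% = vehicle wells and 100% = reference agonist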
DAX1 inh-2 – DAX1 (NR0B1) inhibitors on StAR promoter, primary screen, cell-based, luminescence, SF-1 (NR5A1), full-length DAX-1; HEK293T StAR-luciferase reporter, SF-1/DAX-1 repression relief; inhibition, % at 6.8 µM; 370,000 compounds, 1.1% hits; AID 652010, 2013;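 active = inhibition above the mean over all tested compounds plus 3 SD, cut at about 3.6% in these data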;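 note: 0% = DAX-1 cells with DMSO and 100% = cells lacking DAX-1 with DMSO; higher inhibition means more luminescence from relief of DAX-1 repression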
hgDAF12 agonist – H. glycines DAF-12 receptor agonists, primary screen, cell-based, luminescence, HEK293, GAL4 fusion, UAS-luciferase; HEK293 GAL4-hgDAF12 UAS-luciferase reporter, agonist luminescence; normalized to butyrate control; AID 687014, 2013; 370,000 compounds, 1.8% hits; activation, % at 6.8 µM;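 active = activation above a cutoff set at the mean of all screened compounds plus 3 SD, cut at about 10% in these data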;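 note: 0% = DMSO wells and 100% = sodium butyrate wells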
LXRb hcDAF ctr – LXR agonists, Gal4 luciferase reporter, confirmation, counter-screen for hcDAF-12 agonist project, cell-based, luminescence, HEK293, H. contortus campaign; AID 743027, 2013; 3,400 tested, under 10 active; activation, % at 6.8 µM; shares compounds with hcDAF12 agonist; HEK293 Gal4-LXR tk-luc reporter, 24 h; normalized: DMSO 0%, positive control 100%;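 active = mean percent activation of the reporter above a cutoff set as the average over tested compounds plus their standard deviation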
Target sequence (P55055 whole entry, looked up, the tested form may be a part): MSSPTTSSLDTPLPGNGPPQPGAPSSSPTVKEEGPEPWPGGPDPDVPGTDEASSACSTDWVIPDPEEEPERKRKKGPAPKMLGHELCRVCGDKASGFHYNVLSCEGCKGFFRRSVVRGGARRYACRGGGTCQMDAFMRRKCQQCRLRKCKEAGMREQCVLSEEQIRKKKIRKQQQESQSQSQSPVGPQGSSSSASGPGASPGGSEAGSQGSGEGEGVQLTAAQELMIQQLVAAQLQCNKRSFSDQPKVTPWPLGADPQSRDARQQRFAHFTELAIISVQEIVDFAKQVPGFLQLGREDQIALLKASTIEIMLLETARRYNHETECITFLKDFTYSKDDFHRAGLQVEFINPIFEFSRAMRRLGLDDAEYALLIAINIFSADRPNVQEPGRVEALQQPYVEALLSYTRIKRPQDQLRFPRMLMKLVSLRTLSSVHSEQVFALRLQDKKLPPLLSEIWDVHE
hcDAF12 ag – H. contortus DAF-12 receptor agonists, confirmation, cell-based, luminescence, HEK293, lit1-tk-luc, triplicate | shares compounds with hcDAF12 agonist | HEK293 hcDAF-12 lit1-tk-luc reporter; % of Δ7-dafachronic acid response | activation, % at 6.8 µM | 3,400 compounds, 61% hits;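 active = mean activation across triplicate tests above the threshold derived from the earlier primary screen, cut at about 5.5% in these data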;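 note: 0% = DMSO only wells and 100% = 3 µM Δ7-dafachronic acid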
An asterisk follows results filed as active; · = no result shown.

SMILES	DAX1 inh-1	ssDAF12 agonist	hcDAF12 agonist	AHR act	DAX1 inh-2	hgDAF12 agonist	LXRb hcDAF ctr	hcDAF12 ag
COc1ccc(C(=O)N2CCC3(CC2)NCCc2[nH]cnc23)cc1	0.5	-1.0	0.6	2.7	-1.7	-1.9	·	·
CNC(=O)C1Cc2c(-c3ccccc3Oc3ccccc3)ccnc2O1 (stereo not given)	·	-0.6	0.8	·	-0.8	-5.2	·	·
COc1ccc(C(=O)Nc2nc3ccc(OC)cc3s2)cc1	1.7	-0.8	1.2	·	0.6	7.6	·	·
Cc1cc(NC(=S)NC(=O)C2CC2)ccc1Br	4.9*	0.4	8.8*	105.6*	1.4	10.4	0.4	6.3*
O=C(COC(=O)Cc1ccccc1[N+](=O)[O-])NCc1ccc(F)cc1	0.2	-1.1	-0.4	-1.6	0.2	-1.2	·	·
O=C(NCCN1CCN(Cc2ccccc2)CC1)C1c2ccccc2C(=O)N2CCc3ccccc3C12 (stereo not given)	1.3	-1.0	-1.5	0.3	-0.3	0.8	·	·
CSc1ccccc1-c1nnc(-c2ccccc2)o1	4.0	2.2*	11.5*	39.8	4.4*	12.9*	1.3	11.7*
CC(C)NC(=O)N(C)C[C@H]1OCc2cn(nn2)CCCC(=O)N([C@H](C)CO)C[C@@H]1C	·	-0.6	-0.1	·	1.6	-0.9	·	·
CC(=O)Oc1ccc(/C=C2/CCc3ccccc3C2=O)cc1	-2.5	0.7	7.3*	1.2	2.4	6.6	1.1	4.9
COc1cc2c(cc1NC(=O)Nc1cccc(C)c1)oc1ccccc12	-0.8	-0.8	-0.2	-4.5	0.5	2.4	·	·
COc1cc(Cl)ccc1OCc1cc(C(=O)N2CCCCCC2)no1	1.0	-0.4	1.3	4.0	0.2	2.8	·	·
COc1ccc(C(=O)Nc2nnc(-c3cccs3)s2)cc1	1.5	1.3*	6.8*	66.7*	2.2	9.5	1.6	17.0*
CSc1ncccc1C(=O)OCc1ccc([N+](=O)[O-])cc1	0.2	-1.8	0.4	0.1	-0.2	7.0	·	·
Clc1ccccc1OCc1nc(-c2ccc(Br)o2)no1	-0.1	-0.5	6.7*	61.1*	1.4	2.5	-0.1	3.0
COc1ccc(OCc2cc(C(=O)N(C)Cc3nnc(C)o3)no2)c(Cl)c1	1.0	0.3	6.6*	0.3	1.0	9.9	0.9	3.2
CC1(C)CC(=O)c2ccc(OCc3ccc([N+](=O)[O-])cc3)cc2O1	·	1.2*	17.0*	23.8	1.8	10.2	0.7	10.7*
COc1ccc(C(=O)OCC(=O)c2ccc[nH]2)c(OC)c1	3.8	0.3	6.7*	0.9	0.4	9.3	0.8	4.4
COc1ccc(C(=O)c2[nH]c(N)c(C(=O)c3c[nH]c4ccccc34)c2-c2ccc(OC)cc2)cc1	·	-0.4	-0.7	·	-0.1	-0.1	·	·
COc1ccc(-c2cc(C(=O)N3CCCCCC3)no2)cc1	6.2*	-0.3	7.6*	-1.9	2.0	9.1	1.2	4.3
Nc1nc2c(ncn2[C@@H]2O[C@H](C(=O)N[C@@H](Cc3ccccc3)C(=O)NCC3CCCCC3)[C@@H](O)[C@H]2O)c(=O)[nH]1	·	-0.8	-0.3	·	-1.2	-1.3	·	·
c1ccc(CNc2cccnc2)cc1	0.9	-0.6	0.0	·	0.3	1.2	·	·
NNc1nc2ccc(F)cc2s1	2.2	0.7	10.0*	76.7*	1.9	8.7	0.0	4.8
COc1ccc(C(C)=O)cc1CN1C(=O)C(Cc2ccccc2)ON=C1c1ncccc1C (stereo not given)	·	-0.9	-0.5	·	0.2	-0.6	·	·
Cc1ccc(CN2CCN(CCCn3cccn3)CC2CCO)cc1 (stereo not given)	-0.4	-0.9	0.4	1.4	1.5	-0.5	·	·
Nc1nc(NCc2ccc(Cl)cc2)nc(NCCO)c1[N+](=O)[O-]	2.1	-1.0	-2.2	-2.2	0.6	-3.6	·	·
SMILES	DAX1 inh-1	ssDAF12 agonist	hcDAF12 agonist	AHR act	DAX1 inh-2	hgDAF12 agonist	LXRb hcDAF ctr	hcDAF12 ag
COc1ccc(C(=O)Nc2sc(C)c(C)c2CN2CC(C)OC(C)C2)cc1 (stereo not given)	3.1	0.1	8.9*	18.6	3.9*	10.7*	0.0	4.1
C/C(=N\Nc1nc2ccccc2[nH]1)c1cc2ccccc2o1	0.0	0.1	7.4*	53.8*	1.6	7.9	0.6	8.7*
O=C(O)c1ccccc1Nc1cccc(OCc2ccc3ccccc3n2)c1	0.0	-0.6	6.6*	8.8	0.7	2.7	-0.3	1.4
COc1ccc(-n2c(C(C)(C)C)csc2=Nc2c(C)n(C)n(-c3ccccc3)c2=O)cc1	0.9	-1.3	-2.7	-1.7	1.0	-3.2	·	·
CC(=O)NO	·	·	·	4.0	·	·	·	·
CCc1ccc2oc(-c3cc(N)ccc3O)nc2c1	-1.6	0.1	8.3*	73.5*	2.3	8.5	0.8	7.7*
Cc1nn(-c2cccc(C(F)(F)F)c2)c(Cl)c1/C=N/Nc1cccc(C(=O)O)c1	-2.1	-0.3	10.5*	2.6	3.7*	13.2*	1.3	9.5*
COc1ccc(Cl)cc1Nc1nc(N)nc(C(F)(F)F)n1	-1.5	-2.0	-1.2	20.5	-1.3	-1.6	·	·

From PubChem BioAssay
